Assay outcomes as filed in PubChem BioAssay.
CYP2C9 activ = human CYP2C9 activators, primary screen, biochemical, luminescence | activation factor at 5 µM | recombinant CYP2C9, luciferin-H conversion; hits give high values; factor 1 = untreated enzyme, 0 = blocked | Cytochrome P450 2C9 (Homo sapiens), P11712 | 1.4% of 96,000 active;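 active = activation factor of 2 or more for CYP2C9 at a 5 µM dose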;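 note: 0 = sulfaphenazole-blocked wells and 1 = vehicle-only wells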
CYP2C19 activ = human CYP2C19 activators, primary screen, biochemical, luminescence; recombinant CYP2C19, luciferin-H EGE luminescence; hits give high values; 0 = fully inhibited enzyme, 1 = untreated enzyme; 96,000 tested, under 10 active; activation factor at 5 µM; Cytochrome P450 2C19 (Homo sapiens), P33261;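 active = activation factor of at least 2 at 5 µM in the primary screen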;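 note: 0 = wells with 2.5 mM tranylcypromine and 1 = vehicle-only wells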
Target sequence (P33261 whole entry, looked up): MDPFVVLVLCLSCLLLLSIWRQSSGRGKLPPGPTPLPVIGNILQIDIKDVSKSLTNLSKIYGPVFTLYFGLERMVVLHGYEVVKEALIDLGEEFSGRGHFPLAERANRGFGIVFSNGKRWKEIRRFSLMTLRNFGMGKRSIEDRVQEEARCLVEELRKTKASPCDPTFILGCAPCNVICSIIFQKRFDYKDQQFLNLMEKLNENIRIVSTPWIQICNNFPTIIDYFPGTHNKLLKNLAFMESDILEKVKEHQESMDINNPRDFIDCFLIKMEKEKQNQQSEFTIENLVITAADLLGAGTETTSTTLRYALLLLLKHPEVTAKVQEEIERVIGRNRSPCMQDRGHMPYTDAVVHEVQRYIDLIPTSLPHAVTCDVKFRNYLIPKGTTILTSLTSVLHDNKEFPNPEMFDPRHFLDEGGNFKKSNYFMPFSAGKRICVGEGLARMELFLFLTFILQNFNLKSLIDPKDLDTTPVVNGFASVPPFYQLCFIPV
CYP2C19 inh = blockers of cytochrome P450 2C19 activity – biochemical, luminescence, ADME assay, primary screen | AID 778, 2007 | CYP2C19 Supersomes, luciferin-H EGE luminescence, 30 min | P33261 | 21% of 96,000 active | inhibition, % at 5 µM;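 active = CYP2C19 inhibition above a set limit at 5 µM in the primary screen, cut at about 50% in these data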;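 note: plate controls were negative control wells for no effect and 2.5 mM tranylcypromine positive control for full effect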
E-sel TNF inh = E-selectin induction blockers in HUVEC – imaging, immunofluorescence, high content, primary screen. HUVEC TNFa-induced E-selectin immunofluorescence. inhibition, % at 2 µM. 0.71% of 120,000 active;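 active = inhibition above the batch mean plus 3 SD, and confirmed as a hit on visual image review, cut at about 43% in these data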;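 note: 0% = TNF-stimulated DMSO wells and 100% = unstimulated control wells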
CYP2C9 inh = blockers of cytochrome P450 2C9 activity – biochemical, luminescence, ADME assay, primary screen | P11712 | CYP2C9 Supersomes, luciferin-H conversion | inhibition, % at 5 µM | 20% of 96,000 active;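 active = blocking of liver enzyme CYP2C9 beyond about 50% at 5 µM, limit read from the data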
F-actin modifier = modifiers of F-actin cytoskeleton organization, primary screen, imaging, HUVEC, phalloidin staining, high-content imaging; HUVEC TNFa F-actin phalloidin imaging; inhibition, % at 2 µM; 0.18% of 91,000 active;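 active = inhibition above the batch mean plus 3 SD and confirmed as a hit by visual image inspection, cut at about 30% in these data, passing the limit was not always enough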
The depositor's hits bear a star; nt = no result given. Shown are actives, neighbours in structure and some others; about 22% of the full set was active somewhere.

SMILES	CYP2C9 activ	CYP2C19 activ	CYP2C19 inh	E-sel TNF inh	CYP2C9 inh	F-actin modifier
CC1CCC(NC(=O)C2CCN(c3cnccn3)CC2)CC1 (stereo not drawn)	1.1	0.5	53*	-9	-11	0
CCOc1c(Cl)cc(CNC(C)(C)CC(C)(C)C)cc1OC	1	0.1	91*	-32	-5	-13
COc1cccc(CNCc2ccc(SC)cc2)c1OC	0.8	0	100*	-31	16	14
CC1CCC2(CC1)NC(=O)N(Cc1nc(-c3ccccc3)no1)C2=O (stereo not drawn)	1	0.7	33	10	-2	0
Cc1ccc(-c2noc(C3CCCN(C(=O)c4ccccc4)C3)n2)o1 (stereo not drawn)	0.8	0.9	13	9	24	-4
Cc1ccc(-c2nc(CS(=O)CC(=O)NCCC(C)C)c(C)o2)cc1 (stereo not drawn)	0.3	0.5	49	nt	68*	nt
CC(C)c1ccccc1OCCNS(C)(=O)=O	1.2	0.5	51*	-15	-16	2
CCN(C(=O)c1coc(=O)c2ccccc12)c1cc(OC)ccc1OC	0.4	0.6	38	nt	64*	-10
CCOC(=O)c1c(NC(=O)COc2cccc3c2CCN(Cc2ccc(F)cc2)C3=O)sc2c1CCC2	nt	nt	nt	-16	nt	nt
Nc1cc(-c2ccc(Cl)cc2)nn1S(=O)(=O)c1ccc(Cl)cc1	0.8	0.8	18	nt	25	4
O=C(Nc1ccccc1)N1CCC(n2c(=O)[nH]c3ccccc32)CC1	0.3	0.7	28	nt	72*	-11
O=C(c1cc(Cl)ccc1[N+](=O)[O-])n1cnc2ccccc21	nt	nt	nt	44	nt	nt
O=C1NC(=S)N/C1=C/c1cccc([N+](=O)[O-])c1	nt	nt	nt	29	nt	nt
c1ccc(-n2nnnc2-n2ccnc2)cc1	1	0.9	15	-13	-1	7
CC1=C(C(=O)OCc2ccccc2)C(c2cccnc2)n2ncnc2N1 (stereo not drawn)	0.9	0.7	35	nt	13	8
Cc1sc2ncnc(OCC(=O)c3ccc(S(=O)(=O)N4CCCC4)cc3)c2c1C	0.3	0.3	73*	nt	69*	-24
C[C@@H](C(=O)NCc1ccccn1)[C@H]1C[C@]1(C)[C@H](NC(=O)OCc1ccccc1)c1ccccc1	nt	nt	nt	-26	nt	nt
Nc1ccc(-c2n[nH]c(=O)c3ccccc23)cc1N	1.5	1.1	-8	10	-54	14
Cc1nc(CN2CCN(C(=O)c3ccc(Br)cc3)CC2)cs1	1.2	0.9	14	6	-16	-14
CCCCn1c(S(=O)(=O)O)nc2ccccc21	1	0.8	18	-69	3	-15
O=C(NCCc1ccncc1)c1ccccc1F	0.4	0.2	81*	-32	57*	5
CCOC(=O)c1ccc(NC(=O)c2nccnc2C(=O)O)cc1	1.3	1.1	-11	nt	-30	1
CSc1ncc(Cl)c(C(=O)Nc2sc3c(c2C(=O)NCc2ccco2)CCCC3)n1	0.7	0.9	5	nt	28	7
CC(=O)c1cccc(NC(=O)NCc2cccnc2)c1	0.8	0.8	25	100*	20	50*
CCn1c(COc2ccc(C)cc2)nnc1SCC(=O)C(C)(C)C	0.5	0.5	50	nt	51*	4
SMILES	CYP2C9 activ	CYP2C19 activ	CYP2C19 inh	E-sel TNF inh	CYP2C9 inh	F-actin modifier
CCCc1cc(NCCCCO)n2c(nc3ccccc32)c1C#N	0.6	0.9	10	nt	41	nt
CCCC1(C(=O)OCC)NC(c2ccc(OC)cc2OC)C2C(=O)N(c3ccccc3)C(=O)C21 (stereo not drawn)	nt	nt	nt	4	nt	0
Cc1ccc(N(CC(O)Cn2c3ccccc3c3ccccc32)S(C)(=O)=O)cc1 (stereo not drawn)	0	0.1	94*	9	96*	8
CCOC(=O)CC1C(=O)NCCN1Cc1cccc(OC)c1 (stereo not drawn)	0.2	0.7	35	18	75*	2
CCC(C)NC(=O)Nc1ccccc1C (stereo not drawn)	1.1	0.9	8	14	-15	-24
Cc1cccc(NC(=S)NNC(=O)c2csc3c2CCC(C)C3)c1 (stereo not drawn)	0.6	0.8	25	-36	43	-8
CC(C)N(Cc1nc(-c2ccccc2)no1)C(=O)c1ccc(Cl)cc1	0.2	0.2	79*	nt	80*	5
CCOC(=O)C1=C(CNCCc2ccc(Cl)cc2)NC(=O)NC1c1ccc2c(c1)OCO2 (stereo not drawn)	0.1	0.1	86*	-3	89*	-30
